Results from the supplement of paper PMC6897291.

Test system: RIVA
Test: growth inhibition by drug plus 177Lu-lilotomab satetraxetan (1 - RLU/untreated control) (fraction); higher = stronger inhibition
Settings: 177Lu-lilotomab satetraxetan 0.5 ug/ml
Procedure: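 RIVA (RI-1) ABC-DLBCL cells were pretreated or not for 18 h with 0.5 ug/ml 177Lu-lilotomab satetraxetan (600 MBq/mg), washed and seeded (3000 cells/well) on 384-well plates pre-printed with the Selleck Cambridge Cancer Compound library. Viability was read by RealTime-Glo luminescence on days 3-6 after seeding. Effect = 1 - RLU/mean RLU of the 48 untreated no-drug control wells per plate; Bliss score = (M-E)/(1-Fa).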

SMILES: Cc1ccccc1-n1c(Cn2cnc3c(N)ncnc32)nc2cccc(C)c2c1=O
- growth inhibition by drug plus 177Lu-lilotomab satetraxetan (10 nM, time (day): 3): 0.471
- growth inhibition by drug plus 177Lu-lilotomab satetraxetan (10 nM, time (day): 4): 0.529
- growth inhibition by drug plus 177Lu-lilotomab satetraxetan (10 nM, time (day): 5): 0.546
- growth inhibition by drug plus 177Lu-lilotomab satetraxetan (10 nM, time (day): 6): 0.556
- growth inhibition by drug plus 177Lu-lilotomab satetraxetan (100 nM, time (day): 3): 0.375
- growth inhibition by drug plus 177Lu-lilotomab satetraxetan (100 nM, time (day): 4): 0.45
- growth inhibition by drug plus 177Lu-lilotomab satetraxetan (100 nM, time (day): 5): 0.472
- growth inhibition by drug plus 177Lu-lilotomab satetraxetan (100 nM, time (day): 6): 0.479

SMILES: CN(C)CCN(C)CCc1ccc(Cl)c(Cl)c1
- growth inhibition by drug plus 177Lu-lilotomab satetraxetan (10 nM, time (day): 3): 0.215
- growth inhibition by drug plus 177Lu-lilotomab satetraxetan (10 nM, time (day): 4): 0.408
- growth inhibition by drug plus 177Lu-lilotomab satetraxetan (10 nM, time (day): 5): 0.459
- growth inhibition by drug plus 177Lu-lilotomab satetraxetan (10 nM, time (day): 6): 0.48
- growth inhibition by drug plus 177Lu-lilotomab satetraxetan (100 nM, time (day): 3): 0.0519
- growth inhibition by drug plus 177Lu-lilotomab satetraxetan (100 nM, time (day): 4): 0.192
- growth inhibition by drug plus 177Lu-lilotomab satetraxetan (100 nM, time (day): 5): 0.22
- growth inhibition by drug plus 177Lu-lilotomab satetraxetan (100 nM, time (day): 6): 0.211

SMILES: CC(=O)Nc1ccc(OC[C@](C)(O)C(=O)Nc2ccc([N+](=O)[O-])c(C(F)(F)F)c2)cc1 [Andarine (GTX-007)]
- growth inhibition by drug plus 177Lu-lilotomab satetraxetan (10 nM, time (day): 3): 0.585
- growth inhibition by drug plus 177Lu-lilotomab satetraxetan (10 nM, time (day): 4): 0.603
- growth inhibition by drug plus 177Lu-lilotomab satetraxetan (10 nM, time (day): 5): 0.615
- growth inhibition by drug plus 177Lu-lilotomab satetraxetan (10 nM, time (day): 6): 0.608
- growth inhibition by drug plus 177Lu-lilotomab satetraxetan (100 nM, time (day): 3): 0.404
- growth inhibition by drug plus 177Lu-lilotomab satetraxetan (100 nM, time (day): 4): 0.5
- growth inhibition by drug plus 177Lu-lilotomab satetraxetan (100 nM, time (day): 5): 0.511
- growth inhibition by drug plus 177Lu-lilotomab satetraxetan (100 nM, time (day): 6): 0.533

SMILES: CCC1(c2ccc(N)cc2)CCC(=O)NC1=O (stereo not given) [Aminoglutethimide (Cytadren)]
- growth inhibition by drug plus 177Lu-lilotomab satetraxetan (10 nM, time (day): 3): 0.446
- growth inhibition by drug plus 177Lu-lilotomab satetraxetan (10 nM, time (day): 4): 0.523
- growth inhibition by drug plus 177Lu-lilotomab satetraxetan (10 nM, time (day): 5): 0.538
- growth inhibition by drug plus 177Lu-lilotomab satetraxetan (10 nM, time (day): 6): 0.547
- growth inhibition by drug plus 177Lu-lilotomab satetraxetan (100 nM, time (day): 3): 0.226
- growth inhibition by drug plus 177Lu-lilotomab satetraxetan (100 nM, time (day): 4): 0.376
- growth inhibition by drug plus 177Lu-lilotomab satetraxetan (100 nM, time (day): 5): 0.379
- growth inhibition by drug plus 177Lu-lilotomab satetraxetan (100 nM, time (day): 6): 0.408

SMILES: N.N.[Cl][Pt][Cl] [Cisplatin]
- growth inhibition by drug plus 177Lu-lilotomab satetraxetan (10 nM, time (day): 3): 0.539
- growth inhibition by drug plus 177Lu-lilotomab satetraxetan (10 nM, time (day): 4): 0.565
- growth inhibition by drug plus 177Lu-lilotomab satetraxetan (10 nM, time (day): 5): 0.592
- growth inhibition by drug plus 177Lu-lilotomab satetraxetan (10 nM, time (day): 6): 0.599
- growth inhibition by drug plus 177Lu-lilotomab satetraxetan (100 nM, time (day): 3): 0.463
- growth inhibition by drug plus 177Lu-lilotomab satetraxetan (100 nM, time (day): 4): 0.526
- growth inhibition by drug plus 177Lu-lilotomab satetraxetan (100 nM, time (day): 5): 0.544
- growth inhibition by drug plus 177Lu-lilotomab satetraxetan (100 nM, time (day): 6): 0.57
